CYP2C19 activ = cytochrome P450 2C19 (human) activation. AID 1025. P33261. 96,000 tested, under 10 active. recombinant CYP2C19, luciferin-H EGE luminescence; active compounds read high; 0 = fully inhibited enzyme, 1 = untreated enzyme. activation factor at 5 µM;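 active = activation factor of at least 2 at 5 µM in the primary screen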;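 also: 0 = wells with 2.5 mM tranylcypromine and 1 = vehicle-only wells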
Target sequence (P33261 whole entry, looked up): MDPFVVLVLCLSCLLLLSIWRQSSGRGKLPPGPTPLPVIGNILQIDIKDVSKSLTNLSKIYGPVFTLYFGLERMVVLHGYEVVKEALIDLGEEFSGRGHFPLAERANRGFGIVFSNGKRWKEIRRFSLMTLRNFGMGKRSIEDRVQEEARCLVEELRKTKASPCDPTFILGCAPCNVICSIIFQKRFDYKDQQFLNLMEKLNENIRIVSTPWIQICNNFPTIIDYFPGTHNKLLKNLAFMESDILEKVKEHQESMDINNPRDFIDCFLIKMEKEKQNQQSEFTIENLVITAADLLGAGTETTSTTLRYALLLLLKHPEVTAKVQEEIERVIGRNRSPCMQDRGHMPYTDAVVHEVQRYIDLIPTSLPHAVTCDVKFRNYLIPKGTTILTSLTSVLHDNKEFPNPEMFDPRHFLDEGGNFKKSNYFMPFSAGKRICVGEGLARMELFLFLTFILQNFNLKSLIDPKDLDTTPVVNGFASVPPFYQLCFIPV
CYP2C9 inh = inhibitors of human CYP2C9; CYP2C9 Supersomes, luciferin-H conversion, luminescence; inhibition, % at 5 µM; 96,000 tested, 20% active; P11712;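 active = blocking of liver enzyme CYP2C9 beyond about 50% at 5 µM, limit read from the data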
Plk1 PBD FP = blocks phosphopeptide binding to human Plk1 polo box domain; P53350; Plk1 PBD phosphopeptide binding, fluorescence polarization; inhibition, %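 (tested at about 20 µM)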; 97,000 tested, 0.13% active; in the data active = inhibition above about 34%, passing the limit was not always enough
PLK1 kinase inh = inhibitors of human PLK1 kinase | P53350 | recombinant PLK1 kinase, TR-FRET peptide phosphorylation | inhibition, % at 10 µM | 97,000 tested, 0.53% active;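 active = inhibition of 50% or more in the single-concentration screen; inactive = inhibition below 50%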;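 also: 0% = DMSO max control and 100% = H-89 dihydrochloride min control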
CYP2C9 act = activators of human CYP2C9 | recombinant CYP2C9, luciferin-H conversion, luminescence; active compounds read high; factor 1 = untreated enzyme, 0 = blocked | activation factor at 5 µM | 96,000 tested, 1.4% active | AID 1024;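 active = activation factor of 2 or more for CYP2C9 at a 5 µM dose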;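 also: 0 = sulfaphenazole-blocked wells and 1 = vehicle-only wells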
CYP2C19 inh = human CYP2C19 inhibition; P33261; AID 778; 96,000 tested, 21% active; CYP2C19 Supersomes, luciferin-H EGE luminescence, 30 min; inhibition, % at 5 µM;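 active = CYP2C19 inhibition above a set limit at 5 µM in the primary screen, cut at about 50% in these data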;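 also: plate controls were negative control wells for no effect and 2.5 mM tranylcypromine positive control for full effect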
* marks the source's active call; other numbers are inactive results; . = no result shown. Hits are enriched below; roughly 28% of the tested compounds scored in any of these assays.

SMILES | CYP2C19 activ | CYP2C9 inh | Plk1 PBD FP | PLK1 kinase inh | CYP2C9 act | CYP2C19 inh
Cn1c(CCCNC(=O)c2ccccc2)nc2ccccc21 | 0.7 | -138 | -7 | 20 | 2.4* | 32
Cc1ccc(-n2nc3c(c2NC(=O)c2ccc(Br)o2)CSC3)c(C)c1 | 0.8 | 67* | 11 | -1 | 0.3 | 19
N#CC12CCCCC1CC1CCCCC1(C#N)N2Cc1cccnc1 (stereo not given) | 0.9 | 5 | -49 | -7 | 1 | 11
COc1cccc(C2NC(=O)NC(C)=C2C(=O)OCCSC)c1OC (stereo not given) | . | . | -19 | -6 | . | .
c1ccc(Cn2nnnc2CN2CCN(c3ncccn3)CC2)cc1 | 0.8 | 93* | -6 | -5 | 0.1 | 19
COc1ccc(-c2ocnc2C(=O)Nc2ccccc2N2CCCCC2)cc1 | 0.7 | 57* | 1 | -9 | 0.4 | 33
CC1(C)CC(=O)C2=C(C1)N(c1ccc(F)cc1)C(=O)NC2(C(F)(F)F)C(F)(F)F | 1 | 1 | 11 | -5 | 1 | 0
COc1ccc(S(=O)(=O)N2Cc3ccccc3CC2C(=O)Nc2ccc(O)cc2)cc1OC (stereo not given) | 0.2 | 91* | -35 | -17 | 0.1 | 80*
COC(=O)C1=NN(c2ccccc2)C2(S1)S/C(=C\c1ccccc1)C(=O)N2c1ccccc1 (stereo not given) | 0.1 | 54* | 7 | -7 | 0.5 | 88*
COCP(=O)(c1ccccc1)c1ccccc1 | 0.9 | -1 | -22 | -3 | 1 | 7
O=P(COc1ccccc1)(c1ccccc1)c1ccccc1 | 0.6 | 72* | -13 | -9 | 0.3 | 45
COC(=O)CCN(C1CCCCC1)S(=O)(=O)c1ccc(S(=O)(=O)N2CCCCC2)cc1 | 0.9 | 8 | 0 | 0 | 0.9 | 8
CCOC(=O)COc1c(OC)cc(Cl)cc1C1Nc2ccccc2C(=O)N1c1ccc(F)cc1 (stereo not given) | 0.3 | 90* | -37 | -1 | 0.1 | 67*
COc1cccc(-n2nnnc2SCC(=O)Nc2ccc(C(C)=O)cc2)c1 | . | . | 16 | -10 | . | .
CN1CCN(C(=O)c2ccc(N(Cc3ccccc3Cl)S(C)(=O)=O)cc2)CC1 | 0.9 | 22 | -5 | -11 | 0.8 | 12
COc1ccc(OCCNc2cc(N3CCCCC3)ccc2[N+](=O)[O-])cc1 | 0.8 | 49 | -10 | 11 | 0.5 | 20
Cc1ccc(C)c(NC(=S)NCc2cccn2C)c1 | 0.7 | -33 | 8 | -9 | 1.3 | 29
Cc1cccc(OCCCc2c(C)n[nH]c2C)c1 | 0.1 | 57* | . | . | 0.4 | 92*
Clc1ccc(OCCn2ccnc2)c(Br)c1 | 0 | 95* | 3 | 1 | 0.1 | 97*
CCOc1ccc(C2CC(c3cccc(OC)c3)n3nc(N)nc3N2)cc1 (stereo not given) | 1 | 21 | . | . | 0.8 | 3
O=S(=O)(NCc1cccs1)c1cccc2cccnc12 | 0.7 | -184 | 2 | -8 | 2.8* | 28
COc1cccc(CNCCOCCO)c1OC | 1 | -8 | 10 | 2 | 1.1 | 3
COc1ccc(S(=O)(=O)N(C)CC(=O)Nc2ccccc2C(F)(F)F)cc1OC | 0.2 | -92 | -9 | -15 | 1.9 | 76*
Cc1cccc(C)c1NC(=O)C1(N(Cc2ccco2)C(=O)CC2NC(=O)NC2=O)CCCC1 (stereo not given) | 1 | 5 | -3 | -8 | 0.9 | -1
c1ccc2c(c1)nnn2Cc1nnc2sc(-c3ccc4c(c3)OCCO4)nn12 | 1 | 9 | -15 | -7 | 0.9 | 4
SMILES | CYP2C19 activ | CYP2C9 inh | Plk1 PBD FP | PLK1 kinase inh | CYP2C9 act | CYP2C19 inh
CC(C)Sc1nc(NCc2ccco2)c2c3c(sc2n1)COC(C)(C)C3 | 0.9 | 69* | . | . | 0.3 | 10
COC(=O)COc1ccc2c(-c3cccc([N+](=O)[O-])c3)cc(=O)oc2c1 | . | . | -12 | 1 | . | .
CN(CC1CCCO1)S(=O)(=O)c1ccc(C(=O)Nc2nc3cc4c(cc3s2)OCO4)cc1 (stereo not given) | . | . | -24 | -17 | . | .
CC(/C=C/c1ccc2c(c1)OCO2)=N\NC(=O)COc1ccccc1C | 1 | 11 | -26 | -2 | 0.9 | 2
c1ccc2nc3c(cc2c1)CCCCCC3 | 0.3 | 44 | -9 | 14 | 0.6 | 66*
O=C1C=C(c2ccccc2)OC2(CCCC2)O1 | 0.4 | -12 | -10 | 1 | 1.1 | 63*
Cc1cccc2sc(NC(=O)CSc3nc4ccccc4o3)nc12 | 1 | 4 | 11 | -2 | 1 | -1
